Assay outcomes (PubChem)
USP1-UAF1 inh = blocks the human USP1/UAF1 deubiquitinase complex; Potency, µM (top dose mostly 57.1 µM), for the others: top-dose activity change, negative = inhibition, hits mostly inhibitors; recombinant USP1/UAF1, Ub-Rhodamine cleavage fluorescence; O94782; 390,000 compounds, 0.23% hits; further: potency means the concentration at half of the fitted maximal effect; nearly all actives have a fitted effect of over 60% in size
Target sequence (O94782 whole entry, looked up): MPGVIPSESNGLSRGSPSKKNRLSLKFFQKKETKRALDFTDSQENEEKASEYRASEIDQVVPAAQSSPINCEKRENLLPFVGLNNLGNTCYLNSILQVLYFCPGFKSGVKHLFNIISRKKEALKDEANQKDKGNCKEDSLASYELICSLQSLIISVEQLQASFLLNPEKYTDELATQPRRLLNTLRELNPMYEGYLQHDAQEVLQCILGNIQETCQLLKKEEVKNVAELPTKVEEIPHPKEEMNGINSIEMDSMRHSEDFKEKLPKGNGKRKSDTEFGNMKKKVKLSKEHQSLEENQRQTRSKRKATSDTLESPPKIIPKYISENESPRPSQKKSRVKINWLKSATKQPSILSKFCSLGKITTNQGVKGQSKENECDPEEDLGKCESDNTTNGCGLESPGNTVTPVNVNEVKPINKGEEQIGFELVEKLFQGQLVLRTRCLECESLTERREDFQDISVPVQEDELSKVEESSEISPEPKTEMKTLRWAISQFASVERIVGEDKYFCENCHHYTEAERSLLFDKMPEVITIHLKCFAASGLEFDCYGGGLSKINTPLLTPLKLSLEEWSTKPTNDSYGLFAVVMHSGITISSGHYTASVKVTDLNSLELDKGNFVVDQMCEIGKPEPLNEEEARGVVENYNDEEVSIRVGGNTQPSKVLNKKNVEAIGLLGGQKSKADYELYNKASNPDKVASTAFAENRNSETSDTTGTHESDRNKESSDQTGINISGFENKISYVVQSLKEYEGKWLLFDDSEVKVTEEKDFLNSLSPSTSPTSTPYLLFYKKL
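USP1/UAF1 complex at 1 nM was preincubated with compound for 15 min at room temperature, then Ub-Rho substrate (150nM final) was added. Fluorescence (480/540 nm) was read kinetically, 6 reads every 60 seconds.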
Tau fibril FP = tau fibrillization inhibition (FP); K18 P301L tau heparin fibrillization, Alexa594 FP, 6 h; 280,000 compounds, 0.39% hits; Potency, µM (top dose mostly 57.7 µM), for inactives: at the top dose activity, negative = inhibition, actives largely listed as inhibitors; P10636; further: potency means the concentration at half of the fitted maximal effect; nearly all actives have a fitted effect of over 55% in size
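K18 P301L tau (15 uM unlabeled/0.24 uM Alexa 594-labeled, final) + compound + heparin 20 uM final; 100 mM NaOAc pH 7; 6 hr 37 C; ThT 30 uM final added, 1 hr RT; FP ex 555/em 632 nm.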
Tau fluor counter = counter-screen for tau fibril formation inhibitors | tau K18 P301L Alexa594 fluorescence, heparin fibrillization | Potency, µM (highest dose often 57.7 µM), inactives show at the highest dose activity change, negative = decrease | 280,000 compounds, 0.93% hits; further: potency means the concentration at half of the fitted maximal effect; nearly all actives have a fitted effect of over 55% in size
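Human K18 P301L tau (15 uM unlabeled plus 0.24 uM Alexa 594-labeled, final) in 100 mM sodium acetate pH 7 was mixed with compound and 20 uM heparin and incubated 6 hr at 37 C.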
FBPA coupling cs = counter-screen for Giardia aldolase inhibitors: coupling enzyme system; 290,000 compounds, 0.67% hits; AID 2472; activity change, negative = inhibition, % at 58.2 µM, hits read low; coupling enzyme system counterscreen, AmpLite Red fluorescence; in the data active means activity change below about -30%
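Coupling enzymes only (glyceraldehyde-3-phosphate) + compound, at 57.5 uM final, 10 min RT; add substrate/coupling/AmpLite Red mix, 20 min RT; fluorescence ex 525/em 598 nm. Actives flag coupling-system interference.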
Tau ThT inhib = blocks human tau fibril formation measured by thioflavin T; P10636; recombinant tau K18 P301L (four-repeat tau fragment), heparin-induced fibrillization, ThT fluorescence; Potency, µM (highest dose often 57.4 µM), inactives show top-dose activity, negative = inhibition, hits mostly inhibitors; 270,000 compounds, 2.1% hits; further: potency means the concentration at half of the fitted maximal effect; nearly all actives have a fitted effect of over 55% in size
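K18 P301L tau (15 uM + 0.24 uM Alexa 594-tagged), heparin 20 uM, NaOAc pH 7, 6 h 37 C; ThT 30 uM, 1 h RT, ex 450/em 510 nm.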
* = called active by the depositor; ? = inconclusive; · = not tested or not shown; [ ] = another dose, or the depositor's remark. Most compounds without a hit are left out; they make up all but 2.3% or so of the library. Unless noted, the call rests on the fitted dose curve; in most records, active means well fitted curve in the direction sought with a large enough effect; inconclusive means small, poorly fitted or top-dose-only effect, or another doubt; inactive means no such curve, though single readings can be large; an effect the other way counts as inactive or inconclusive. On the % scale 0 is the no-effect control and ±100 the full control effect.

SMILES | USP1-UAF1 inh | Tau fibril FP | Tau fluor counter | FBPA coupling cs | Tau ThT inhib
COc1cccc(-c2ccc3c(N)c(C(=O)NC4CC4)sc3n2)c1 | 2.5% | 13.3% | 15.8µM*[quencher] | -1.7 | ?
Cc1ccc2oc3c(c(=O)c2c1)C1(C(=O)N(C)c2ccccc21)N(CCCO)C3=O (configuration not stated) | -17.5% | -6.8% | -11.9% | · | -5.8%
O=C(NCCC1=CCCCC1)c1ccc2c(c1)sc1nc(-c3ccc(F)cc3)cn12 | 0.9% | -2.7% | -2.1% | · | 3.9%
CCCC(=O)N1CCN(c2ccc(NC(=O)c3ccc([N+](=O)[O-])o3)cc2)CC1 | -12.7% | -0.6% | -17.0% | -3.7 | 3.98µM*
CCOC(=O)c1c(C)[nH]c(C2=NNC(=NC3CC3)SC2)c1C | -21.2% | ? | ? | -2.7 | 15.8µM*
O=C1NC(c2cc(Cl)cc([N+](=O)[O-])c2O)Nc2ccccc21 (configuration not stated) | -20.9% | 5.8% | -28.9% | -1.3 | 7.08µM*
CCOc1ccccc1NC(=O)CSc1nc2ccccc2c2nc(CCn3cncc3C)nn12 | -18.3% | 12.0% | 5.5% | · | -10.6%
COc1ccc(N2C(=O)c3ccccc3C2=O)cc1 | -17.4% | 2.4% | 5.4% | 2.3 | -5.3%
N#Cc1c(SCC(N)=O)nc2c(c1-c1ccncc1)CCCC2 | -23.2% | -0.3% | 2.5% | 1.0 | 1.2%
O=C(CCCOc1ccc(Cl)cc1Cl)N/N=C/c1cccc([N+](=O)[O-])c1 | ? | 6.5% | -1.5% | -38.8* | 3.2%
COc1ccccc1CCNC(=O)C(=O)NCC(c1cccnc1)N1CCN(c2ccccc2)CC1 (configuration not stated) | ? | -2.4% | 1.0% | · | 4.4%
CCCc1nn2c(=O)cc(COC(=O)c3ccccc3NC(=O)COc3ccccc3F)nc2s1 | -15.2% | 3.5% | 0.2% | · | -3.1%
CC1CCN(S(=O)(=O)c2ccc3c(c2)CCN3C(=O)Nc2ccc(Br)cc2F)CC1 | -19.7% | -16.8% | -12.0% | · | 6.7%
CCOc1ccc(NC2=CC(=O)C(=O)c3ccccc32)cc1 | 25.1µM* | · | · | · | ·
Nc1c(C(=O)NCCN2CCOCC2)c2nc3ccccc3nc2n1-c1ccccc1 | -16.5% | 1.2% | -12.9% | -30.3* | ?
O=c1n(-c2ccccc2)c(=O)n2n1CC[C@H]1/C(=N\OCc3ccccc3)[C@H]3O[C@@H]3[C@@H](O)[C@@H]12 | · | -6.8%[11.6 µM] | -3.1%[11.6 µM] | -1.4 | -4.7%[11.5 µM]
CCCSC1=C(C#N)C(c2cccs2)CC(=O)N1 (configuration not stated) | -22.7% | -1.3% | -5.8% | 0.0 | -9.8%
CCN(CC)c1ccc(NC(=O)C(NS(=O)(=O)c2cccs2)C(C)C)c(C)c1 (configuration not stated) | -26.1% | 7.0% | -23.5% | · | ?
Cn1cc(/C=C/c2cc[n+](C)cc2)c2cc(F)ccc21 | 28.2µM* | · | · | -16.9 | ·
COC(=O)c1ccccc1NC(=O)CCC(=O)N1CC(C)Oc2ccc(C)cc21 (configuration not stated) | -22.6% | · | · | -3.1 | ·
O=C(N/N=C\c1ccc([N+](=O)[O-])s1)c1cncc(Br)c1 | -11.7% | 12.5% | ? | 0.3 | 14.1µM*
CCCCc1ccc(-n2nc3cc(Cl)c(NC(=O)c4ccc(OC)cc4)cc3n2)cc1 | -27.6% | -1.9% | -3.1% | · | -6.6%
CCCCNC(=O)c1sc(=S)n2c1[nH]c(=O)c1ccccc12 | -13.2% | ? | ? | 7.5 | 15.8µM*
O=C(/C=C/c1ccc(Cl)c(Cl)c1)n1cccn1 | -5.8% | ? | -10.7% | 0.0 | 14.1µM*
O=C1S/C(=C\c2ccc(O)c([N+](=O)[O-])c2)C(=O)N1Cc1cccc([N+](=O)[O-])c1 | -23.2% | 18.0% | ? | 8.6 | 11.2µM*
SMILES | USP1-UAF1 inh | Tau fibril FP | Tau fluor counter | FBPA coupling cs | Tau ThT inhib
O=c1c2ccccc2nc2ccc(NCc3ccco3)nn12 | -9.8% | 22.4µM* | -22.5% | -0.2 | 17.8µM*
CCN(CC)S(=O)(=O)c1cccc(NC(=O)C2SC(=Nc3ccc(C)cc3C)C(C(=O)NCC3CCCO3)=C2N)c1 (configuration not stated) | -24.8% | ? | 12.6µM*[quencher] | -0.7 | -14.4%
CN(c1ccccc1)S(=O)(=O)c1cccc(NC(=O)c2cc(=O)c3ccccc3o2)c1 | -22.2% | -27.4% | 12.6µM*[quencher] | 0.4 | -18.5%
COc1ccc(-c2nc3ccc(N4CCCC4)cc3c(=O)[nH]2)cc1OC | -20.2% | 3.0% | ? | -0.2 | 2.24µM*
CCOC(=O)c1ccc(N/C=C/C(=O)C(C)(C)C)cc1 | ? | 6.2% | -7.0% | -0.2 | ?
O=C(Nc1ccc2c(c1)nc1n2CCN(C2CCCCC2)C1)NC1CCCCC1 | · | 8.9% | -23.6% | -31.8* | ?
COc1ccc(/C=N/c2c(-c3ccc(OC)cc3)nc3n2CCS3)cc1 | -21.5% | -4.1% | ? | 1.3 | 14.1µM*
N#Cc1cccc(-c2nc(NCc3ccccc3)c3ccccc3n2)c1 | · | · | · | -1.3 | ·
C=CC[n+]1ccc(/C=C2\C=Cc3cc(C)ccc3N2CC)c2ccccc21 | -1.9% | 31.6µM* | -17.7% | -18.3 | 3.16µM*
Clc1ccc(C2Nc3cccc4cccc(c34)N2)cc1 | -25.2% | · | · | -4.6 | ·
Cc1cc(C)cc(NC(=O)Nc2ccc3c(c2)N(C)C(=O)CS3)c1 | -24.5% | ? | 11.2µM*[quencher] | -1.1 | -11.5%
Cc1ccc(N2C(=O)/C(=C/c3ccco3)SC2=S)cc1 | -25.7% | -12.9% | -26.1% | 1.1 | ?
CC(=O)OC[C@@H]1O[C@H](CCO/N=C(\C)CCC(=O)OC[C@@H]2O[C@H](C#Cc3ccccc3)C=C[C@@H]2Oc2ccc(C)cc2)C=C[C@@H]1OC(C)=O | · | 2.3%[11.6 µM] | -6.8%[11.6 µM] | 1.1 | -6.6%[11.5 µM]
COC(=O)c1cc(C)[nH]c2c(C)cc3nc4ccccc4c3c12 | -20.0% | ? | 25.1µM*[quencher] | -14.6 | ?
CCN(CC)C(=O)c1c[nH]c2ccc(S(=O)(=O)Nc3cc(C)cc(C)c3)cc2c1=O | -4.8% | -12.7% | -15.2% | 1.8 | -7.3%
C[C@H]1C(c2ccc(F)cc2)=NN(c2ccccc2)[C@@H]1CO | -32.0% | ? | 25.1µM*[quencher] | -0.1 | ?
Cc1ccc(C)n1-c1cccc(C(=O)O)c1 | · | ? | -13.3% | -2.4 | ?
CC(=O)OC1CC[C@@]2(C)C(=CC[C@H]3[C@@H]4CC[C@H](C(C)=O)[C@@]4(C)CC[C@@H]32)C1 (some centres not stated) | · | · | · | 0.2 | ·
Clc1ccc(N=c2ssnc2Cl)cc1 | -23.0% | 17.8µM* | -21.6% | 11.0 | 12.6µM*
CCOC(=O)CN1C(=O)S/C(=C/C=C/c2ccc(N(C)C)cc2)C1=O | ? | ? | 0.1% | 0.3 | 2.24µM*
CCc1cccc(C)c1NC(=O)C1CCN(S(=O)(=O)Cc2ccccc2)CC1 | -20.0% | 2.1% | -9.2% | · | ?
c1ccc(-c2cnn3c(-c4ccccc4)c(-c4ccccc4)nc3n2)cc1 | 1.41µM* | -1.0% | -6.5% | -0.8 | -7.7%
